FMDV antiviral = antivirals against foot and mouth disease virus. FMDV antiviral cell-based qHTS. Potency, µM (titrated, usually from 57.9 µM), for inactives: at the top dose activity change, negative = inhibition, actives largely listed as inhibitors. 410,000 tested, 1.2% active. AID 1159524; calls by dose curve; tested in HEK293T cells; also: read-out not given here; potency is read from the fitted curve at half-maximal effect; % is scaled to controls: 0 for no effect and ±100 for the full control effect; nearly all actives have a fitted effect of over 45% in size
SARS PLP yeast = blocks SARS-CoV papain-like protease in a yeast assay; S. cerevisiae expressing SARS-CoV PLpro, growth rescue; Potency, µM (highest dose often 32.9 µM), inactives show top-dose activity, positive = growth rescue, usual class: activators; 330,000 tested, 0.19% active; AID 485353; calls by dose curve; also: potency is read from the fitted curve at half-maximal effect; 0% is about no effect; nearly all actives have a fitted effect of over 55% in size
Marburg entry inh = inhibitors of Marburg virus binding or cell entry; Marburg virus pseudotyped entry inhibition, cell reporter; Potency, µM (top dose mostly 37.8 µM), without a hit: top-dose activity change, negative = inhibition, most hits filed as inhibitors; 300,000 tested, 1.8% active; calls by dose curve; tested in HEK293 cells; also: potency is read from the fitted curve at half-maximal effect; % is scaled to controls: 0 for no effect and ±100 for the full control effect
HCMV antiviral = blocks human cytomegalovirus replication. activity change, negative = inhibition, % at 57.5 µM. 410,000 tested, 4.5% active. HFF cells, HCMV-luciferase reporter, 72 h; active compounds read low; in the data active = activity change below about -60%; inconclusive = no clear call, values can overlap the other calls; inactive = above about -39%; also: % is scaled to controls: 0 for no effect and ±100 for the full control effect
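Steps: HFFs plated, 16 h 37C; compounds added; HCMV-luciferase added to MOI 1 PFU/cell; 72 h 37C; OneGlo reagent, 5 min room temperature; luminescence read, normalized to controls.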
HCV inhibitor = blocks hepatitis C virus | Huh7.5.1 HCVcc-Cre infection, luciferase reporter, 44 h | 340,000 tested, 3.4% active | Potency, µM (doses to about 41.8 µM), inactives show top-dose activity change, negative = inhibition, hits mostly inhibitors; active = well fitted inhibition curve with a large enough effect; inconclusive = small, poorly fitted or top-dose-only effect, or another doubt; inactive = no such curve, though single readings can be large or run the other way; also: potency is read from the fitted curve at half-maximal effect; % is scaled to controls: 0 for no effect and ±100 for the full control effect
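A cell-based infection assay in which seeded cells (1,000 per well) receive test compound after 4 h, are inoculated with HCVcc-Cre at approximately 0.5 moi, and are incubated 44 h before luminescence detection.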
Lassa entry inh = Lassa virus entry inhibition. Lassa virus pseudotype entry inhibition, cell reporter. Potency, µM (series often up to 37.9 µM), without a hit: at the highest dose activity change, negative = inhibition, hits mostly inhibitors. 300,000 tested, 1.2% active. AID 540256; calls by dose curve; tested in HEK293 cells; also: potency is read from the fitted curve at half-maximal effect; % is scaled to controls: 0 for no effect and ±100 for the full control effect; nearly all actives have a fitted effect of over 50% in size
An asterisk follows results filed as active; [ ] = dose if it differs, or a comment. Rows were chosen to be rich in hits. Some 8% of all compounds tested hit in one or more screens of this group.

For O=C(COC(=O)CNC(=O)c1ccc([N+](=O)[O-])o1)Nc1ncc(Cl)cc1Cl the results were FMDV antiviral -21%, SARS PLP yeast -16%, Marburg entry inh -11%, HCMV antiviral 1, HCV inhibitor -10% and Lassa entry inh inconclusive.
For CC(=O)Nc1ccc2c(c1)Cc1c(F)cccc1-2 the results were FMDV antiviral 98%, Marburg entry inh 8%, HCMV antiviral 7, HCV inhibitor 10µM* and Lassa entry inh inconclusive.
Screening Cc1cccc(N=C2c3cc([N+](=O)[O-])ccc3-c3c2cc([N+](=O)[O-])cc3[N+](=O)[O-])c1 returned FMDV antiviral inconclusive, Marburg entry inh inconclusive, HCMV antiviral 16, HCV inhibitor 7.1µM* and Lassa entry inh -30%.
For CCn1c(SCC(=O)Nc2ccccc2C)nc2nc3c(cc2c1=O)COC(C)(C)C3 the results were FMDV antiviral -15%, SARS PLP yeast 0%, HCMV antiviral -6 and HCV inhibitor 10µM*.
`COc1ccc2[nH]c(C)c(CCNC(=S)Nc3ccccc3C)c2c1` gave FMDV antiviral 12%, SARS PLP yeast 1%, Marburg entry inh -17%, HCMV antiviral -38, HCV inhibitor inconclusive and Lassa entry inh inconclusive.
`CC[C@@]12C=C(C=Cc3ccccc3)[C@](CC)(C1)[C@H](c1ccccc1)CC2=O` gave Marburg entry inh 4%[14.2 µM].
COc1cccc(C(C(=O)NC2CCCCC2)N(C(=O)Cc2cccs2)c2ccc(-n3cnnn3)c(OC)c2)c1 (stereo unspecified) was read as FMDV antiviral 47%, SARS PLP yeast 1%, Marburg entry inh inconclusive, HCMV antiviral -2, HCV inhibitor inconclusive and Lassa entry inh inconclusive.
For COc1cc(C2C(C#N)=C(N)Oc3c2ccc2ccccc32)ccc1OCC(=O)Nc1ccccc1C (stereo unspecified) the results were FMDV antiviral -15%, SARS PLP yeast 2%, Marburg entry inh inconclusive, HCMV antiviral 10, HCV inhibitor 8.9µM* and Lassa entry inh -17%.
`CN(C[C@H](O)COc1ccc(OC[C@H](O)CN(C)C2CCCCC2)cc1)C1CCCCC1` gave Marburg entry inh 10µM*.
`COc1ccccc1C(=O)NC1CCN(C(=O)Nc2ccc(C)cc2)CC1` gave FMDV antiviral 2%, SARS PLP yeast 8%, Marburg entry inh -4%, HCMV antiviral -5, HCV inhibitor -28% and Lassa entry inh -3%.
For COC(=O)[C@@]1(Cc2ccc(OC)cc2)[C@@H]2C(=CC(=O)[C@H]2CC(=O)C(=O)N(C)C)CN1C(=O)c1ccccc1 the results were FMDV antiviral 25µM*, SARS PLP yeast 3%, Marburg entry inh inconclusive, HCMV antiviral -80*, HCV inhibitor 13µM* and Lassa entry inh inconclusive.
CCOC(=O)c1sc2nc(C)cc(-c3ccccc3)c2c1N was read as FMDV antiviral 0%, SARS PLP yeast 23%, Marburg entry inh -9%, HCMV antiviral inconclusive, HCV inhibitor inconclusive and Lassa entry inh -4%.
CC(=O)NC(c1ccc(N(C)C)cc1)c1cc(Cl)c2cccnc2c1O (stereo unspecified) was read as FMDV antiviral -24% and HCMV antiviral -100*.
For O=c1c2c3c(sc2n(CCN2CCCCC2)c(=O)n1Cc1ccco1)CCCCC3 the results were FMDV antiviral -9%, SARS PLP yeast 0%, Marburg entry inh 16µM*, HCMV antiviral -32, HCV inhibitor inconclusive and Lassa entry inh 10%.
For COc1cc(O)c2c(=O)c(-c3ccc(O[C@@H]4O[C@H](CO)[C@@H](O)[C@H](O)[C@H]4O)cc3)coc2c1 the results were FMDV antiviral 31%, SARS PLP yeast -3%, Marburg entry inh 10µM*, HCMV antiviral 67, HCV inhibitor -13% and Lassa entry inh inconclusive.
Screening CC1=C(C(=O)N(C(C)C)C(C)C)CC(CC(=O)NCc2cccc3ccccc23)C(=O)N1Cc1ccc(C(C)(C)C)cc1 (stereo unspecified) returned FMDV antiviral -21% and HCMV antiviral inconclusive.
For Cc1ccc(Cn2c(C)c(C(=O)NCc3cccc(C(F)(F)F)c3)sc2=O)cc1 the results were FMDV antiviral -13% and HCMV antiviral -16.
Screening Cc1ccc(NS(=O)(=O)c2ccccc2)c(NS(=O)(=O)c2ccccc2)c1 returned FMDV antiviral -3%, Marburg entry inh -19%[46.1 µM], HCMV antiviral -2, HCV inhibitor 14% and Lassa entry inh -6%[46.1 µM].
O=C(OCC(=O)N1CCc2ccccc21)c1c2c(nc3ccccc13)CCCCC2 was read as FMDV antiviral 3%, SARS PLP yeast -37%, Marburg entry inh inconclusive, HCMV antiviral inconclusive, HCV inhibitor 2.8µM* and Lassa entry inh inconclusive.
`COc1ccccc1C(=O)NCC1CCN(c2ccc(S(=O)(=O)N3CCOCC3)cc2)CC1` gave SARS PLP yeast 1%, Marburg entry inh -30%, HCMV antiviral -76*, HCV inhibitor inconclusive and Lassa entry inh -6%.
COc1ccc(-n2sc3ccccc3c2=O)cc1 was read as FMDV antiviral inconclusive and HCMV antiviral -102*.
`CCN(CC)C(=O)CSc1nc2cc(OC)c(OC)cc2c(=O)n1Cc1ccc(Cl)cc1` gave FMDV antiviral -13%, SARS PLP yeast -6%, Marburg entry inh inconclusive, HCMV antiviral -78*, HCV inhibitor inconclusive and Lassa entry inh inconclusive.
`COc1ccc(/C=C2\SC(=O)N(CCCC(=O)Nc3ccc(C(=O)O)cc3)C2=O)cc1` gave FMDV antiviral 4µM* and HCMV antiviral -101*.
O=C(CCn1c(=O)[nH]c2ccccc2c1=O)N1CCN(c2cccc(C(F)(F)F)c2)CC1 was read as FMDV antiviral inconclusive, SARS PLP yeast 3%, Marburg entry inh inconclusive, HCMV antiviral 34, HCV inhibitor 9% and Lassa entry inh -4%.
COc1ccc(-c2cc(C(=O)N/N=C/c3ccc4c(c3)OCO4)c3ccccc3n2)c(OC)c1 was read as FMDV antiviral -6%, SARS PLP yeast 0%, Marburg entry inh 4µM*, HCMV antiviral -7, HCV inhibitor inconclusive and Lassa entry inh 2.5µM*.
For O=S(=O)(c1ccccc1)N1CCN=C1SCc1ccc(Cl)c(Cl)c1 the results were FMDV antiviral -24%, SARS PLP yeast -14%, Marburg entry inh inconclusive, HCMV antiviral -74*, HCV inhibitor inconclusive and Lassa entry inh inconclusive.
For CN(C)CCCNc1c2ccccc2nc2ccccc12 the results were FMDV antiviral -30%, SARS PLP yeast -6%, Marburg entry inh 5.6µM*, HCMV antiviral -102*, HCV inhibitor 7.9µM* and Lassa entry inh inconclusive.
`Cc1cc(C)c(S(=O)(=O)N2CCN(C(=O)c3c(C)nn(-c4ccccc4)c3Cl)CC2)c(C)c1` gave FMDV antiviral 25µM*, Marburg entry inh 14µM*, HCMV antiviral -72*, HCV inhibitor inconclusive and Lassa entry inh inconclusive.
Cc1cc(C)cc(OCC(=O)Nc2nc(-c3cccnc3)cs2)c1 was read as FMDV antiviral -16%, SARS PLP yeast -6%, HCMV antiviral 18 and HCV inhibitor inconclusive.

High-throughput results deposited in PubChem by National Center for Advancing Translational Sciences (NCATS).
